# Experimental data as given in PubChem BioAssay (Tox21).
# Unmarked numbers belong to inactive results. Calls of active or inactive are those of the source. The call rests on the fitted dose curve; in most records, active means well fitted curve in the direction sought with a large enough effect in the repeat runs; inconclusive means weak or mixed curves; inactive means flat fitted curve, though single readings scatter.
# Experiment: qHTS assay to test for compound auto fluorescence at 590 nm (red) in HepG2 cell free culture (AID 720684)
# Conditions: cell-free medium autofluorescence, red 540/590 nm; series mostly up to 91.3 µM; fluorescence, % of Rose Bengal: at the top concentration
# Summary of the method: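 Steps: dispense MEM/10% FBS medium, no cells; pin compound or DMSO vehicle; read red channel, Ex/Em 540/590 nm. Output given as Rose Bengal sodium equivalents.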
# On the % scale 0 is the no-effect control and ±100 the full control effect.
SMILES,outcome,"fluorescence, % of Rose Bengal"
CCCCC(CC)COC(=O)C(C#N)=C(c1ccccc1)c1ccccc1 (centres undefined),inactive,–
O=C(Oc1ccccc1)c1ccccc1,inactive,–
CC1CCC(C(C)C)C(O)C1 (centres undefined),inactive,–
CCCCCCCCCCCCOCCO,–,-0.198%
O=C(O)[C@H](O)[C@@H](O)[C@H](O)[C@H](O)CO,inactive,–
CCCSc1ccc2nc(NC(=O)OC)[nH]c2c1,inactive,–
O=C(O)CCCC[C@@H]1SC[C@@H]2NC(=O)N[C@@H]21,inactive,–
CCc1ccc(CCOc2ccc(CC3SC(=O)NC3=O)cc2)nc1 (centres undefined),inactive,–
COc1ccc2cc([C@H](C)C(=O)O)ccc2c1,inactive,–
COCCCOc1ccnc(CS(=O)c2nc3ccccc3[nH]2)c1C (centres undefined),inactive,–
O=C(O)c1cc(C(=O)O)cc(S(=O)(=O)O)c1,inactive,–
Cc1ccc2oc(=O)ccc2c1,inactive,–
Cc1occc(=O)c1O,inactive,–
CCN(CC)c1ccc(C(=O)c2ccccc2C(=O)O)c(O)c1,inactive,–
CC(c1cc2ccccc2s1)N(O)C(N)=O (centres undefined),inactive,–
CC(C)c1ccc(S(=O)(=O)O)cc1,inactive,–
O=C(O)c1ccccc1C(c1ccc(O)cc1)c1ccc(O)cc1,–,0.0797%
OCc1cccnc1,inactive,–
COS(C)(=O)=O,inactive,–
CCCCCC/C(C=O)=C\c1ccccc1,inactive,–

SMILES,outcome,"fluorescence, % of Rose Bengal"
CCCCCC1=CCCC1=O,inactive,–
CCCCCOC(C)=O,inactive,–
C#C[C@]1(O)CC[C@H]2[C@@H]3CCC4=CC(=O)CC[C@@H]4[C@H]3CC[C@@]21C,inactive,–
CCCCC(CC)COC(=O)CCCCC(=O)OCC(CC)CCCC (centres undefined),inactive,–
COc1ccc(NC(C)=O)cc1N,inactive,–
OC[C@H]1O[C@@](CO)(O[C@H]2O[C@H](CO)[C@@H](O)[C@H](O)[C@H]2O)[C@@H](O)[C@@H]1O,inactive,–
Cc1cccnc1,inactive,–
NNc1nncc2ccccc12,inactive,–
CC1=CCC2CC1C2(C)C (centres undefined),inactive,–
O=C(O)CCCCCCCCCCC(=O)O,inactive,–
CCN(CC)CCCC(C)Nc1ccnc2cc(Cl)ccc12 (centres undefined),inactive,–
CC(=O)Nc1ccccc1,inactive,–
CC(=O)CC(=O)Nc1ccccc1,inactive,–
OCC(CO)(CBr)CBr,inactive,–
CCCCCCCCC/C=C/CC1CC(=O)OC1=O (centres undefined),inactive,–
CC[C@H](C)C(=O)O[C@H]1C[C@@H](C)C=C2C=C[C@H](C)[C@H](CC[C@@H]3C[C@@H](O)CC(=O)O3)[C@H]21,inactive,–
O=[N+]([O-])c1ccc(/C=C/c2ccc([N+](=O)[O-])cc2S(=O)(=O)O)c(S(=O)(=O)O)c1,inactive,–
CC1=CC(=O)NS(=O)(=O)O1,inactive,–
C=C(C)C(=O)Nc1ccc(Cl)c(Cl)c1,inactive,–
